Assay results as given in PubChem BioAssay (Tox21).
Where “and” joins values, the source holds several entries; their conditions need not be identical. Equal values may be shown once. A number with no mark means an inactive call. Results filed as inconclusive are left out. A call without a number means that no potency is given here. Calls of active or inactive are those of the source. Unless noted, calls come from the whole dose curve; as a rule, active = well fitted curve in the direction sought with a large enough effect in the repeat runs; inconclusive = weak or mixed curves; inactive = no such curve, though single readings can be large; an effect the other way counts as inactive or inconclusive.

Legend:
[1] = biological target: Estrogen receptor beta (Homo sapiens) (UniProt Q92731); experiment: qHTS assay to identify small molecule agonists of the estrogen receptor beta (ER-beta) signaling pathway (AID 1259377; active = well fitted activation curve with a large enough effect in the signal ratio in the repeat runs, not every such curve was filed as active; the % refers to the signal ratio)
How it was run: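 qHTS in ER-beta-UAS-bla HEK293T cells: 6 hr settling, then 16 hr compound at 37C, then LiveBLAzer substrate 2 h at RT before fluorescence reading.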

[2] = biological target: Estrogen receptor beta (Homo sapiens) (UniProt Q92731); experiment: qHTS assay to identify small molecule antagonists of the estrogen receptor beta (ER-beta) signaling pathway (AID 1259378; active = well fitted inhibition curve with a large enough effect in the signal ratio in the repeat runs, not every such curve was filed as active; the % refers to the signal ratio)
How it was run: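 Antagonist mode: compounds added to beta-lactamase reporter HEK293T ER-beta-UAS cells stimulated with E2 (1nM final), 16 hr at 37C. LiveBLAzer B/G FRET substrate, 2 hours room temperature, fluorescence read-out.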

[3] = qHTS assay to identify small molecule agonists of the androgen receptor (AR) signaling pathway in the presence of an antagonist - cell viability counter screen (AID 1259379);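 note: MDA-kb2 human breast cancer cells carrying an MMTV luciferase reporter; series mostly up to about 92 µM; nearly all actives have a fitted effect of over 25% in size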
How it was run: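 Nilutamide-containing (3.0uM final) MDA-kb2 cultures, 3,000 cells/well, were treated with compounds across 15 concentrations. After 16 hr at 37C with no CO2, cell viability was determined by CellTiter-Fluor fluorescence in the luciferase assay wells.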

[4] = qHTS assay to identify small molecule antagonists of the estrogen receptor beta (ER-beta) signaling pathway - cell viability counter screen (AID 1259382);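 note: HEK293T cells carrying ER-beta-UAS-bla reporter stimulated with estradiol; series mostly up to about 92 µM; nearly all actives have a fitted effect of over 55% in size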
How it was run: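 Viability is scored by CellTiter-Glo luminescence (30 min, room temperature) in ER-beta-UAS-bla HEK293T wells already read for reporter fluorescence. Compound exposure lasts 16 hr at 37C alongside 1nM 17-beta-estradiol in charcoal-stripped serum medium.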

[5] = biological target: Estrogen receptor (Homo sapiens) (UniProt P03372); experiment: qHTS assay to identify small molecule agonists of the estrogen receptor alpha (ER-alpha) signaling pathway in the presence of an antagonist (AID 1259383; calls by dose curve; note: top concentration of the series differs between compounds; nearly all actives have a fitted effect of over 15% in size)
How it was run: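 Readout was ERE-driven luciferase luminescence in VM7Luc4E2 cells, which express full-length ER-alpha endogenously. Compounds were tested at 15 concentrations for 22hr alongside 10.0nM ICI-182,780 (final concentration).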

[6] = qHTS assay to identify small molecule agonists of the estrogen receptor alpha (ER-alpha) signaling pathway in the presence of an antagonist - cell viability counter screen (AID 1259386);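 note: series mostly up to about 92 µM; cells exposed to compounds for 22 h at 37 °C before the viability read; nearly all actives have a fitted effect of over 30% in size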
How it was run: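 In this counter screen, compound effects on VM7Luc4E2 viability were tested in the presence of the antagonist ICI-182,780 at 10.0nM final. Compounds were dosed at 15 concentrations, exposure lasted 22hr, and the CellTiter-Fluor signal was read.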

[7] = biological target: Progesterone receptor (Homo sapiens) (UniProt P06401); experiment: qHTS assay to identify small molecule agonists of the progesterone receptor (PR) signaling pathway (AID 1346784; calls by dose curve; note: nearly all actives have a fitted effect of over 30% in size)
How it was run: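 Fluorescence from LiveBLAzer B/G FRET substrate cleavage (2 hr, RT) reported PR activation in PR-UAS-bla HEK 293T cells treated 16 hr at 37C/5% CO2 with compounds; medium contained 2% charcoal-stripped FBS.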

[8] = biological target: Progesterone receptor (Homo sapiens) (UniProt P06401); experiment: qHTS assay to identify small molecule antagonists of the progesterone receptor (PR) signaling pathway (AID 1346795; active = well fitted inhibition curve with a large enough effect in the signal ratio in the repeat runs, not every such curve was filed as active; the % refers to the signal ratio; note: potency is the fitted concentration of half-maximal effect)
How it was run: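 Fluorescence intensity measured 2 hr after adding beta-lactamase FRET substrate to PR-UAS-bla HEK293T cells that had been co-treated 16 hr with compound and 1 nM R5020 (final concentration) in 2% charcoal-stripped FBS.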

[9] = qHTS assay to identify small molecule antagonists of the progesterone receptor (PR) signaling pathway - cell viability counter screen (AID 1346798); note: series mostly up to about 92 µM; nearly all actives have a fitted effect of over 50% in size
How it was run: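 CellTiter-Glo luminescence; PR-UAS-bla HEK293T, 3,000 cells/well; compound + R5020, 16 hr, 37C/5% CO2; 30 min RT before read.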

[10] = qHTS assay to identify small molecule agonists of the progesterone receptor (PR) signaling pathway - cell viability counter screen (AID 1346799; calls by dose curve; note: nearly all actives have a fitted effect of over 45% in size)
How it was run: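 In parallel with the beta-lactamase readout, cytotoxicity toward PR-UAS-bla HEK293T cells was measured by CellTiter-Glo luminescence following 16 hr compound incubation in 2% charcoal-stripped FBS medium.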

[11] = qHTS assay to identify small molecule antagonists of the TGF-beta/Smad signaling pathway - cell viability counter screen (AID 1346824); note: nearly all actives have a fitted effect of over 50% in size
How it was run: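 Cytotoxicity counter-screen run in the same wells as the beta-lactamase Smad reporter read: CellTiter-Glo luminescence after 30 min at room temperature. HEK 293T SBE-bla cells had 5 hr compound exposure at 37 C with TGF-beta1 (0.25 ng/mL stock).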

[12] = qHTS assay to identify small molecule agonists of the TGF-beta/Smad signaling pathway (AID 1346859; active = well fitted activation curve with a large enough effect in the signal ratio in the repeat runs, not every such curve was filed as active; the % refers to the signal ratio; note: series mostly up to about 77 µM)
How it was run: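 After overnight seeding, SBE-bla HEK 293T cells are dosed with compounds in DMSO and kept 5 hr at 37 C, 5% CO2. LiveBLAzer-type FRET substrate is then applied for 2 hr at room temperature.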

[13] = biological target: Thyrotropin-releasing hormone receptor (Homo sapiens) (UniProt P34981); experiment: qHTS assay to identify small molecule antagonists of the thyrotropin-releasing hormone receptor (TRHR) signaling pathway (AID 1346877; active = well fitted inhibition curve with a large enough effect in the repeat runs, not every such curve was filed as active; note: series mostly up to about 51 µM)
How it was run: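 Kinetic fluorescence (3 min, 1 s resolution) following stimulation with TRH at 1 nM final; HEK293 cells bearing human TRHR; 5 min compound preincubation at RT; concentration-response over 15 points, triplicates.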

[14] = biological target: Thyrotropin-releasing hormone receptor (Homo sapiens) (UniProt P34981); experiment: qHTS assay to identify small molecule agonists of the thyrotropin-releasing hormone receptor (TRHR) signaling pathway (AID 1346891; calls by dose curve;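 note: HEK293 cells expressing TRHR with calcium dye readout; series mostly up to about 58 µM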)
How it was run: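 Compounds were tested as agonists at 15 concentrations, in triplicate, on TRHR-Hek293 cells; calcium-sensitive dye fluorescence was recorded for 3 min following addition.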

[15] = Human pregnane X receptor (PXR) small molecule agonists, qHTS cell viability counter screen (AID 1346977); note: nearly all actives have a fitted effect of over 50% in size
How it was run: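 Viability counter screen: CellTiter-Fluor signal in PXR-Luc HepG2 cells, 24hr compound exposure, 37C, 5% CO2.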

[16] = qHTS assay to identify small molecule antagonists of the sonic hedgehog signaling (Shh) pathway (AID 1259369; calls by dose curve; note: nearly all actives have a fitted effect of over 45% in size; note: potency is the fitted concentration of half-maximal effect)
How it was run: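 Stable Gli1-Luc reporter NIH/3T3 clone; quantitative HTS in stimulated mode with conditioned medium. Luminescence measured after 24hr compound treatment at 37 C.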

[17] = qHTS assay to identify small molecule agonists or antagonists of the thyroid stimulating hormone receptor (TSHR) signaling pathway - wild type cell line counter screen (AID 1259384; calls by dose curve)
How it was run: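 Counter screen in untransfected Hek293: compounds (15-point titration, triplicate) plus phosphodiesterase inhibitor Ro20-1724 added after 18 h plating; 30 min RT. Intracellular cAMP via competitive d2/cryptate immunoassay, 1 h incubation.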

[18] = qHTS assay to identify small molecule agonists of the TGF-beta/Smad signaling pathway - cell viability counter screen (AID 1346829); note: top concentration of the series differs between compounds; nearly all actives have a fitted effect of over 45% in size
How it was run: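 Compound-treated SBE-bla HEK 293T cells (5 hr, 37 C) were assessed for viability with CellTiter-Glo in parallel with the reporter read.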

[19] = qHTS assay to identify small molecule agonists of the estrogen receptor beta (ER-beta) signaling pathway - cell viability counter screen (AID 1259380); note: nearly all actives have a fitted effect of over 30% in size
How it was run: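 Steps: plate ER-beta-UAS-bla HEK293T cells, rest 6 hr; add compounds in DMSO; incubate 16 hr at 37C, 5% CO2; add FRET substrate 2 hr; add CellTiter-Glo, wait 30 min at room temperature; read luminescence.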

[20] = biological target: Thyrotropin receptor (Homo sapiens) (UniProt P16473); experiment: qHTS assay to identify small molecule antagonists of the thyroid stimulating hormone receptor (TSHR) signaling pathway (AID 1259385; calls by dose curve; note: nearly all actives have a fitted effect of over 20% in size)
How it was run: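 Antagonist mode: compound-treated TSHR-expressing HEK293 cells were stimulated with 1.5 ng/mL TSH (final) in presence of Ro20-1724 for 30 min at RT. HTRF cAMP detection after 1 h; each compound tested at 15 concentrations, triplicate.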

Sequence of Thyrotropin-releasing hormone receptor (Homo sapiens) (P34981 whole entry, looked up): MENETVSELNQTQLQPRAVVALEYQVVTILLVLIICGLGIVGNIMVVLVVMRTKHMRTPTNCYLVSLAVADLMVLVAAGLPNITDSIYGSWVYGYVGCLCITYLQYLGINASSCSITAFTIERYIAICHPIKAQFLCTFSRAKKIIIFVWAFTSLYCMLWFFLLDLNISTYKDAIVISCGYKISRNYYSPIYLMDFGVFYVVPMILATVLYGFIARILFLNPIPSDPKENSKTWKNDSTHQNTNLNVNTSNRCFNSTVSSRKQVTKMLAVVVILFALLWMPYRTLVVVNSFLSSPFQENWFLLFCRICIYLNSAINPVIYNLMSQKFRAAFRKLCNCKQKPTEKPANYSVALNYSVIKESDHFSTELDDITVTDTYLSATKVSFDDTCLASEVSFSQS
Sequence of Estrogen receptor beta (Homo sapiens) (Q92731 whole entry, looked up): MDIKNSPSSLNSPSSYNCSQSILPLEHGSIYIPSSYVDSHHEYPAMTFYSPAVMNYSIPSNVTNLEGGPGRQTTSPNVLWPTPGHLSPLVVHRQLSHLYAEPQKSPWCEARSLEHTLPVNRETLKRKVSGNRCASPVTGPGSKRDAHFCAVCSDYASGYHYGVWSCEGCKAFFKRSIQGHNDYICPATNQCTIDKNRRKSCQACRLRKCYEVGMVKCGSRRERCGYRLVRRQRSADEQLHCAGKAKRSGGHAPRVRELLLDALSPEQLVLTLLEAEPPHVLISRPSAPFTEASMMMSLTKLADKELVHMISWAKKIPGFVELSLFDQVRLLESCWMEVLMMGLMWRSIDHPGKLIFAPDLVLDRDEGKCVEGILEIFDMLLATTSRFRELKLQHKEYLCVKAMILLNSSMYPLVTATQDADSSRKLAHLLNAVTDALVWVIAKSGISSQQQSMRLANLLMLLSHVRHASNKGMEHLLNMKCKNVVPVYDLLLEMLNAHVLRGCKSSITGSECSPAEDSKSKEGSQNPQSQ
Sequence of Estrogen receptor (Homo sapiens) (P03372 whole entry, looked up): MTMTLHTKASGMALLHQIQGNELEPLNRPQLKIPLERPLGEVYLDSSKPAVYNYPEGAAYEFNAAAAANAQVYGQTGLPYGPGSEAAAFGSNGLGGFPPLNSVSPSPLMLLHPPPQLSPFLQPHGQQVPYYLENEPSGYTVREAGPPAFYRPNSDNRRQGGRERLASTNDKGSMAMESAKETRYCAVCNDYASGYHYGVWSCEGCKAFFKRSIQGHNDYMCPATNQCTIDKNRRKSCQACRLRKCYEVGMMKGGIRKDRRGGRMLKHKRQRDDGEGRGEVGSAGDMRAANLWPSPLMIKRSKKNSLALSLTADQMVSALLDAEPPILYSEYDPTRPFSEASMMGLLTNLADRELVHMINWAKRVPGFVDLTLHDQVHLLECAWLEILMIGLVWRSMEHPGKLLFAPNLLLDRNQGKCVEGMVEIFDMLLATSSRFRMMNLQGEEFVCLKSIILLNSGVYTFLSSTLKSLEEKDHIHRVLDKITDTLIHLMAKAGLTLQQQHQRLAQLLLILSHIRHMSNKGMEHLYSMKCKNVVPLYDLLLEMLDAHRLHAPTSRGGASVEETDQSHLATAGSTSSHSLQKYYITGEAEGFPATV
Sequence of Thyrotropin receptor (Homo sapiens) (P16473 whole entry, looked up): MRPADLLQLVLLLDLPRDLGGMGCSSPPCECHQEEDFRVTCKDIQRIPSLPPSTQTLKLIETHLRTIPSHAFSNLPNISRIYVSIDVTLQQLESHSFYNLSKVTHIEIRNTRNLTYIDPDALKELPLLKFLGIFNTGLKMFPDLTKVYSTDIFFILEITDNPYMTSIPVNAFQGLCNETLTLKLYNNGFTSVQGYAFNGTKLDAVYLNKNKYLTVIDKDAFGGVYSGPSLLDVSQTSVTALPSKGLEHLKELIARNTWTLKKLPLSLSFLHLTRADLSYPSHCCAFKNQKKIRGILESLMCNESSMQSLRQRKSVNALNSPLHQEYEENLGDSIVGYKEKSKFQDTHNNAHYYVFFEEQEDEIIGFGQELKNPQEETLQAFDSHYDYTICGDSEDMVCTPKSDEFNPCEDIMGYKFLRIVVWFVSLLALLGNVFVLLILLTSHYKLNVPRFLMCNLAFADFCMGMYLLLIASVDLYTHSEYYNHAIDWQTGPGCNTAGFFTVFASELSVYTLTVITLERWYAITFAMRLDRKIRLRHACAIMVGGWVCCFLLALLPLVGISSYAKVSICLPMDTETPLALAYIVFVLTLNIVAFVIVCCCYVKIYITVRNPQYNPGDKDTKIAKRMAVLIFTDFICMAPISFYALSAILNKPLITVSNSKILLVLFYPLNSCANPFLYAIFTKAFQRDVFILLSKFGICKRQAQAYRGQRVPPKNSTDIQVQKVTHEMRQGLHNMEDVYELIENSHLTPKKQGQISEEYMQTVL
Sequence of Progesterone receptor (Homo sapiens) (P06401 whole entry, looked up): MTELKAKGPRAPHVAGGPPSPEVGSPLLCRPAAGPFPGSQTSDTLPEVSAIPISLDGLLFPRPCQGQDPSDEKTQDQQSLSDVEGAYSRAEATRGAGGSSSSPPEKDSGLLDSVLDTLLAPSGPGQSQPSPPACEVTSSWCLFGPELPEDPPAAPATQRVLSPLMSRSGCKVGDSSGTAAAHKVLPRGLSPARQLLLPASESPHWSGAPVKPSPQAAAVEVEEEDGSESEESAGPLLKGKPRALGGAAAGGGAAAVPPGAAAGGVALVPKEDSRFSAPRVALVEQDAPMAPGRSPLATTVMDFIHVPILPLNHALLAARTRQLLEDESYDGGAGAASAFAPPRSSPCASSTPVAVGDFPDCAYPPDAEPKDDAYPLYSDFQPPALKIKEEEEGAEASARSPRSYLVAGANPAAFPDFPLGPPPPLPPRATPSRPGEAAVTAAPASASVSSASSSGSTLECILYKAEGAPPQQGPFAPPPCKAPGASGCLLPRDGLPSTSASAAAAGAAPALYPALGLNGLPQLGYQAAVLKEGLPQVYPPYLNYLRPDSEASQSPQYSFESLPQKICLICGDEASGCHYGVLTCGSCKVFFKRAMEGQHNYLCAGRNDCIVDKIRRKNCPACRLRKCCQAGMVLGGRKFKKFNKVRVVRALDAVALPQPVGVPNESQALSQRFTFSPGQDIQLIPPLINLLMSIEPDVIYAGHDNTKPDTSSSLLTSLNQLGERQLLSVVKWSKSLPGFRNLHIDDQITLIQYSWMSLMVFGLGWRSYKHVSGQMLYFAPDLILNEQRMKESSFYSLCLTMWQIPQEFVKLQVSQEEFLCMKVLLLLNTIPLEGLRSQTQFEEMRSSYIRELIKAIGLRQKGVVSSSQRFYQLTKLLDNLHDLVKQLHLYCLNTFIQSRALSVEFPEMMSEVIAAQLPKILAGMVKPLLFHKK

Structure (SMILES)	outcome [1]	outcome [2]	Potency [3]	Potency [4]	Potency [5]	Potency [6]	Potency [7]	Potency [8]	Potency [9]	Potency [10]	Potency [11]	outcome [12]	outcome [13]	outcome [14]	Potency [15]	Potency [16]	outcome [17]	outcome [18]	Potency [19]	Potency [20]
Cc1nc2c([nH]1)c(=O)n(C)c(=O)n2Cc1ccco1	inactive	inactive	inactive	inactive	inactive	inactive	inactive	inactive	inactive	inactive	inactive	inactive	inactive	inactive	inactive	–	–	–	–	–
O=C(CCCN1CCN(c2ccccn2)CC1)c1ccc(F)cc1	–	–	inactive	inactive	–	inactive	inactive	inactive	inactive	inactive	–	inactive	inactive	inactive	inactive	inactive	inactive	inactive	–	–
O=C1CCCCCCCCCCCN1	inactive	inactive	inactive	inactive	inactive	inactive	inactive	inactive	inactive	–	inactive	inactive	–	inactive	inactive	–	inactive	inactive	inactive	inactive
NS(=O)(=O)c1ccc(C(=O)O)cc1	inactive	–	inactive	inactive	inactive	inactive	inactive	inactive	inactive	inactive	–	inactive	–	–	inactive	–	inactive	inactive	inactive	inactive
Nc1c2c(nc3ccccc13)CCCC2O (centres undefined)	inactive	–	inactive	inactive	inactive	inactive	inactive	inactive	inactive	–	inactive	inactive	inactive	inactive	inactive	–	inactive	inactive	inactive	inactive
NS(=O)(=O)c1cc2c(cc1Cl)NC(C1CC3C=CC1C3)NS2(=O)=O (centres undefined)	inactive	inactive	inactive	inactive	inactive	inactive	inactive	inactive	inactive	inactive	inactive	inactive	inactive	inactive	inactive	–	–	inactive	–	–
O=Cc1cccc([N+](=O)[O-])c1	–	–	inactive	inactive	inactive	inactive	inactive	inactive	inactive	–	–	–	–	inactive	inactive	inactive	–	inactive	–	inactive
CC(C)(c1ccc(O)cc1)c1ccc(O)cc1	–	–	inactive	inactive	–	inactive	–	15.2 µM (active)	–	–	inactive	inactive	inactive	inactive	inactive	38.1 µM (active) and 19.7 µM (active)	inactive	inactive	–	inactive
